In PubChem BioAssay (NCATS):
Results filed as inconclusive are left out. Values without a mark were called inactive. Activity calls are given as the source filed them. The call rests on the fitted dose curve; in most records, active means well fitted cell-killing curve with a large enough effect; inconclusive means small, poorly fitted or top-dose-only effect, or effect the other way; inactive means no such curve, though single readings can be large or run the other way.

Assay: Quantitative highthroughput screen to assess conditional lethalithy of NOMO1 cells grown in Human Plasma-Like Medium with dialyzed fetal bovine serum (HPLM+ds) (AID 1963878); further: nearly all actives have a fitted effect of over 35% in size;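 on viability: 100% = DMSO wells and 0% = empty wells on each plate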
Details: NOMO1 AML cells in HPLM+ds, CellTiter-Glo viability, 48 h; series mostly up to 45.8 µM; viability: at the top concentration
Procedure, shortened: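 Each medium arm—HPLM with 10% dialyzed FBS, or RPMI1640 with 5 mM glucose and 10% untreated or dialyzed FBS—was screened against an 11-point, 3-fold compound titration for 48 h at 37 °C, with CellTiter-Glo luminescence as endpoint.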
Potency means the concentration at half of the fitted maximal effect.

| Structure (SMILES) | viability | Potency |
| --- | --- | --- |
| Clc1ccc(C(Cn2ccnc2)OCc2ccc(Sc3ccccc3)cc2)c(Cl)c1 (stereo not drawn) | 86.7% |  |
| CN1N=C(N)c2cn([C@@H]3O[C@H](COP(=O)(O)O)[C@@H](O)[C@@H]3O)c3ncnc1c23 |  | 5.26 µM (active) |
| O=C1CCC[C@@H]2[C@H]3CCC[N+]4([O-])CCC[C@@H](CN12)[C@@H]34 (stereo partly drawn) |  | 5.9 µM (active) |
| Nc1nccc(Oc2ccc(NC(=O)c3c[nH]cc(-c4ccc(F)cc4)c3=O)cc2F)c1Cl |  | 20.9 µM (active) |
| COc1cc(OC)c(NC(=O)Nc2cc(C)on2)cc1Cl | 95.6% |  |
| O=c1c(O)c(-c2ccc(O)c(O)c2)oc2cc(O)ccc12 | 82.3% |  |
| COc1cc2ncnc(-n3nc(-c4ccccn4)nc3N)c2cc1OC |  | 20.9 µM (active) |
| CN(C)[C@@H](CCOc1cccc2ccccc12)c1ccccc1 | 67.6% |  |
| CCCCC(C)(C)[C@H](O)C=C[C@H]1[C@H](O)CC(=O)[C@H]1CC=CCCCC(=O)O |  | 20.9 µM (active) |
| O=C(Nc1cccc2c(=O)cc(-c3nn[nH]n3)oc12)c1ccc(OCCCCc2ccccc2)cc1 |  | 23.5 µM (active) |
| CCN(CC)CCCCNc1nc2cc(Cl)c(Cl)cc2nc1-c1ccc(-c2cccs2)s1 |  | 20.9 µM (active) |
| CCN(CC)CCCCNc1ncc2c(n1)N(C)C(=O)N(c1c(Cl)c(OC)cc(OC)c1Cl)C2 |  | 26.4 µM (active) |
| C[C@@H]1C[C@H]2[C@@H]3CCC4=CC(=O)C=C[C@]4(C)[C@@]3(Cl)[C@@H](O)C[C@]2(C)[C@@]1(OC(=O)c1ccco1)C(=O)CCl |  | 1.18 µM (active) |
